Hit rate of the full screen: of about 5,500 compounds, about 2,000 (36%) were called active. Inconclusive results (about 18%) are left out. No stated cut-off is given here; in the data, active means normalized growth mostly below about 0.91 (no sharp cut-off); inconclusive means no clear call, values can overlap the other calls; inactive means mostly above about 0.92. Some of the results follow.
Test: chemical genetic growth profiling, strain panel (AID 1159580);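 further: tested at 20 µM; growth read once vehicle control cultures reached saturation at 30 °C; 1 = growth at the plate median or of vehicle wells; lower values mean less growth of the strain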
Conditions: S. cerevisiae deletion strains, growth OD

Measured: normalized growth

CC(CCC(=O)O)[C@H]1CCC2C3CC[C@@H]4C[C@H](O)CC[C@]4(C)C3CC[C@@]21C (stereo partly drawn)
active: locus YJR043C, strain POL32, hits give low values 0.849 | locus YKL190W, strain CNB1, hits give low values 0.882 | locus YKR001C, strain vps1, hits give low values 0.861 | locus YLR027C, strain aat2, hits give low values 0.921 | locus YLR039C, strain RIC1, hits give low values 0.479 | locus YLR102C, strain apc9, hits give low values 1.08 [resistant] | locus YLR262C, strain YPT6 (second series), hits give low values 0.488 | locus YLR262C, strain YPT6, hits give low values 0.321 | locus YLR320W, strain mms22, hits give low values 0.706 | locus YLR330W, strain CHS5, hits give low values 0.849 | locus YLR342W, strain FKS1 (second series), hits give low values 0.566 | locus YLR342W, strain FKS1, hits give low values 0.688 | locus YLR418C, strain cdc73, hits give low values 0.74 | locus YMR058W, strain fet3, hits give low values 0.871 | locus YMR205C, strain PFK2, hits give low values 0.854 | locus YMR307W, strain GAS1, hits give low values 0.456 | locus YNL067W, strain RPL9B, hits give low values 0.756 | locus YNL071W, strain lat1, hits give low values 0.809 | locus YNL307C, strain MCK1, hits give low values 0.795 | locus YNR052C, strain pop2, hits give low values 0.838 | locus YOR001W, strain rrp6, hits give low values 0.851 | locus YOR069W, strain VPS5, hits give low values 0.876 | locus YOR083W, strain WHI5, hits give low values 0.844 | locus YOR106W, strain vam3, hits give low values 0.77 | locus YOR136W, strain idh2, hits give low values 1.08 [resistant] | locus YOR184W, strain ser1, hits give low values 0.505 | locus YOR316C, strain cot1, hits give low values 1.1 [resistant] | locus YPL051W, strain arl3, hits give low values 0.793 | locus YPL078C, strain atp4, hits give low values 0.892 | locus YPR119W, strain clb2, hits give low values 1.11 [resistant] | locus YPR141C, strain kar3, hits give low values 1.09 [resistant]
inactive: locus YJL187C, strain SWE1, hits give low values 0.979 | locus YJR066W, strain TOR1, hits give low values 0.952 | locus YKL009W, strain mrt4, hits give low values 0.935 | locus YKL068W, hits give low values 1.05 | locus YKL085W, strain MDH1 (second series), hits give low values 1.03 | locus YKL085W, strain MDH1, hits give low values 1.03 | locus YKL160W, strain elf1, hits give low values 0.927 | locus YKR026C, strain gcn3, hits give low values 1.02 | locus YKR091W, strain srl3, hits give low values 1.03 | locus YLL001W, strain dnm1, hits give low values 0.933 | locus YLL026W, hits give low values 0.955 | locus YLL041C, strain sdh2, hits give low values 1.02 | locus YLR058C, strain SHM2, hits give low values 0.893 | locus YLR113W, strain HOG1, hits give low values 0.963 | locus YLR221C, strain rsa3, hits give low values 0.938 | locus YLR258W, strain gsy2, hits give low values 0.967 | locus YLR268W, strain sec22, hits give low values 0.886 | locus YLR357W, strain rsc2, hits give low values 1.07 | locus YLR370C, strain arc18, hits give low values 0.991 | locus YLR371W, strain rom2, hits give low values 1.09 | locus YLR384C, strain iki3, hits give low values 1.07 | locus YML016C, strain PPZ1, hits give low values 1.01 | locus YML032C, strain rad52, hits give low values 0.914 | locus YML120C, strain ndi1, hits give low values 0.93 | locus YML124C, strain tub3, hits give low values 1.05 | locus YMR078C, strain ctf18, hits give low values 1.06 | locus YMR125W, strain sto1, hits give low values 1.08 | locus YMR129W, hits give low values 1.03 | locus YMR223W, strain ubp8, hits give low values 0.934 | locus YMR231W, strain pep5, hits give low values 0.95 | locus YNL128W, strain TEP1, hits give low values 0.866 | locus YNL183C, strain NPR1, hits give low values 0.935 | locus YNL209W, strain ssb2, hits give low values 0.993 | locus YNL233W, strain BNI4, hits give low values 0.926 | locus YNL248C, strain rpa49, hits give low values 0.938 | locus YNL250W, strain rad50, hits give low values 1.02 | locus YNL271C, strain bni1, hits give low values 1.02 | locus YNL298W, strain CLA4, hits give low values 0.978 | locus YNL322C, strain KRE1 (second series), hits give low values 1.01 | locus YNR049C, strain mso1, hits give low values 0.987 | locus YOL012C, strain htz1 1.89 | locus YOL147C, strain pex11, hits give low values 1.02 | locus YOR061W, strain CKA2, hits give low values 0.964 | locus YOR070C, strain gyp1, hits give low values 0.953 | locus YOR080W, strain dia2, hits give low values 0.973 | locus YOR144C, strain elg1, hits give low values 1.02 | locus YOR231W, strain MKK1, hits give low values 0.97 | locus YOR265W, strain rbl2, hits give low values 0.994 | locus YOR270C, strain vph1, hits give low values 0.807 | locus YOR290C, strain snf2, hits give low values 0.937 | locus YPL106C, strain sse1, hits give low values 1.12 | locus YPL240C, strain hsp82, hits give low values 1.03 | locus YPL241C, strain CIN2, hits give low values 0.997 | locus YPL256C, strain CLN2, hits give low values 1.05 | locus YPR163C, strain tif3, hits give low values 0.968 | locus YPR167C, strain met16, hits give low values 0.991 | strain wtn01, hits give low values 0.961

From PubChem BioAssay AID1159580 (chemical genetic matrix, 2015)
